# From PubChem BioAssay AID1159580 (chemical genetic matrix, 2015)
# Values joined by “and” are separate entries in the source; they are usually repeats but may differ in a detail not shown here. Identical values can stand only once. Among all 5,500 compounds or so, about 2,000 (36%) were called active. Another 18% or so got no clear call; they are omitted. This is one part of the list. Values without a mark were called inactive. Cut-off read from the data, not from the text of the source: active = normalized growth mostly below about 0.91 (no sharp cut-off); inconclusive = no clear call, values can overlap the other calls; inactive = mostly above about 0.92.
# Experiment: chemical genetic growth profiling, strain panel (AID 1159580);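 note: tested at 20 µM; growth read once vehicle control cultures reached saturation at 30 °C; 1 = growth at the plate median or of vehicle wells; lower values mean less growth of the strain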
# Conditions: S. cerevisiae deletion strains, growth OD
smiles,measurement,setting,value
CN1C(C(=O)Nc2ccccn2)=C(O)c2ccccc2S1(=O)=O,normalized growth,"locus YAL013W, strain DEP1, active compounds read low",0.977 and 0.995
same,normalized growth,"locus YAL021C, strain ccr4, active compounds read low",0.977
same,normalized growth,"locus YAL026C, strain drs2, active compounds read low",0.964
same,normalized growth,"locus YAL030W, strain snc1, active compounds read low",0.944
same,normalized growth,"locus YAL040C, strain CLN3, active compounds read low",1
same,normalized growth,"locus YBL061C, strain skt5, active compounds read low",0.966
same,normalized growth,"locus YBR009C, strain hhf1, active compounds read low",0.932
same,normalized growth,"locus YBR021W, strain FUR4, active compounds read low",0.994
same,normalized growth,"locus YBR023C, strain chs3, active compounds read low",0.982
same,normalized growth,"locus YBR171W, strain sec66, active compounds read low",0.922
same,normalized growth,"locus YBR229C, strain ROT2, active compounds read low",0.965
same,normalized growth,"locus YBR231C, strain swc5, active compounds read low",0.953
same,normalized growth,"locus YBR279W, strain paf1, active compounds read low",0.979
same,normalized growth,"locus YCL011C, strain gbp2, active compounds read low",0.956
same,normalized growth,"locus YCL016C, strain dcc1, active compounds read low",0.969
same,normalized growth,"locus YCL029C, strain bik1, active compounds read low",0.955
same,normalized growth,"locus YCL061C, strain MRC1 (second series), active compounds read low",0.997
same,normalized growth,"locus YCL069W, strain vba3, active compounds read low",0.961
same,normalized growth,"locus YCR088W, strain abp1, active compounds read low",0.968
same,normalized growth,"locus YDL005C, strain med2, active compounds read low",0.964
same,normalized growth,"locus YDL035C, strain GPR1, active compounds read low",1.01
same,normalized growth,"locus YDL040C, strain nat1, active compounds read low",0.966
same,normalized growth,"locus YDL074C, strain BRE1, active compounds read low",0.992
same,normalized growth,"locus YDL101C, strain DUN1, active compounds read low",0.997
same,normalized growth,"locus YDL134C, strain PPH21, active compounds read low",0.98
same,normalized growth,"locus YDL185W, strain tfp1, active compounds read low",0.922
same,normalized growth,"locus YDL192W, strain arf1, active compounds read low",0.966
same,normalized growth,"locus YDR001C, strain nth1, active compounds read low",0.956
same,normalized growth,"locus YDR069C, strain doa4, active compounds read low",0.984
same,normalized growth,"locus YDR101C, strain arx1, active compounds read low",0.966
same,normalized growth,"locus YDR137W, strain rgp1, active compounds read low",0.918
same,normalized growth,"locus YDR150W, strain NUM1, active compounds read low",0.971
same,normalized growth,"locus YDR159W, strain sac3, active compounds read low",0.966
same,normalized growth,"locus YDR162C, strain NBP2, active compounds read low",0.991
same,normalized growth,"locus YDR195W, strain ref2",0.962
same,normalized growth,"locus YDR297W, strain sur2, active compounds read low",0.945
same,normalized growth,"locus YDR318W, strain mcm21, active compounds read low",0.944
same,normalized growth,"locus YDR334W, strain swr1, active compounds read low",0.974
same,normalized growth,"locus YDR335W, strain msn5, active compounds read low",0.97
same,normalized growth,"locus YDR363W, strain ESC2, active compounds read low",1.02
same,normalized growth,"locus YDR388W, active compounds read low",0.953
same,normalized growth,"locus YDR392W, strain spt3, active compounds read low",0.539 (active)
same,normalized growth,"locus YDR502C, strain sam2, active compounds read low",0.957
same,normalized growth,"locus YEL003W, strain gim4, active compounds read low",0.946
same,normalized growth,"locus YEL037C, strain rad23, active compounds read low",0.976
same,normalized growth,"locus YEL061C, strain CIN8 (second series), active compounds read low",0.978
same,normalized growth,"locus YEL061C, strain CIN8, active compounds read low",0.977
same,normalized growth,"locus YER002W, strain NOP16, active compounds read low",0.979
same,normalized growth,"locus YER015W, strain faa2, active compounds read low",0.961
same,normalized growth,"locus YER016W, strain bim1, active compounds read low",0.976
same,normalized growth,"locus YER110C, active compounds read low",0.97
same,normalized growth,"locus YER111C, strain swi4, active compounds read low",0.958
same,normalized growth,"locus YER155C, strain BEM2 (second series), active compounds read low",0.882
same,normalized growth,"locus YER155C, strain BEM2, active compounds read low",0.962
same,normalized growth,"locus YER167W, strain BCK2, active compounds read low",0.968
same,normalized growth,"locus YFR010W, strain ubp6, active compounds read low",0.971
same,normalized growth,"locus YGL078C, strain dbp3, active compounds read low",0.959
same,normalized growth,"locus YGL086W, strain mad1, active compounds read low",0.95
same,normalized growth,"locus YGL167C, strain pmr1, active compounds read low",0.937
same,normalized growth,"locus YGL173C, strain kem1, active compounds read low",0.957
same,normalized growth,"locus YGL227W, strain vid30, active compounds read low",0.964
same,normalized growth,"locus YGL240W, strain doc1, active compounds read low",0.949
same,normalized growth,"locus YGL248W, strain PDE1, active compounds read low",0.984
same,normalized growth,"locus YGL253W, strain hxk2, active compounds read low",0.961
same,normalized growth,"locus YGR078C, strain PAC10, active compounds read low",0.975
same,normalized growth,"locus YGR135W, strain pre9, active compounds read low",0.958
same,normalized growth,"locus YGR229C, strain SMI1, active compounds read low",0.98 and 1.02
same,normalized growth,"locus YGR252W, strain gcn5, active compounds read low",0.99
same,normalized growth,"locus YHR013C, strain ard1, active compounds read low",0.91
same,normalized growth,"locus YHR027C, strain rpn1, active compounds read low",0.982
same,normalized growth,"locus YHR030C, strain SLT2, active compounds read low",0.972 and 0.968
same,normalized growth,"locus YHR079C, strain IRE1 (second series), active compounds read low",0.96
same,normalized growth,"locus YHR079C, strain IRE1, active compounds read low",0.947
same,normalized growth,"locus YHR094C, strain hxt1, active compounds read low",0.956
same,normalized growth,"locus YHR129C, strain ARP1, active compounds read low",0.97
same,normalized growth,"locus YHR142W, strain chs7, active compounds read low",0.951
same,normalized growth,"locus YHR200W, strain rpn10, active compounds read low",0.972
same,normalized growth,"locus YIL066C, strain RNR3, active compounds read low",0.99
same,normalized growth,"locus YIL073C, strain SPO22, active compounds read low",0.985
same,normalized growth,"locus YIL125W, strain kgd1, active compounds read low",0.946
same,normalized growth,"locus YIR030C, strain dcg1, active compounds read low",0.959
same,normalized growth,"locus YJL092W, strain hpr5, active compounds read low",0.962
same,normalized growth,"locus YJL095W, strain BCK1 (second series), active compounds read low",0.951
same,normalized growth,"locus YJL095W, strain BCK1, active compounds read low",0.971 and 0.957
same,normalized growth,"locus YJL115W, strain asf1, active compounds read low",0.985
same,normalized growth,"locus YJL129C, strain trk1, active compounds read low",0.679 (active)
same,normalized growth,"locus YJL134W, strain LCB3, active compounds read low",0.967
same,normalized growth,"locus YJL154C, strain vps35, active compounds read low",0.962
same,normalized growth,"locus YJL164C, strain tpk1, active compounds read low",0.951
same,normalized growth,"locus YJL166W, strain qcr8, active compounds read low",0.898 (active)
same,normalized growth,"locus YJL168C, strain set2, active compounds read low",0.938
same,normalized growth,"locus YJL187C, strain SWE1 (second series), active compounds read low",0.999
same,normalized growth,"locus YJR043C, strain POL32, active compounds read low",0.995
same,normalized growth,"locus YJR066W, strain TOR1, active compounds read low",0.918
same,normalized growth,"locus YJR075W, strain HOC1, active compounds read low",0.991 and 1
